# Measured values published in PubChem BioAssay (NCATS).
# Where “and” joins values, the source holds several entries; their conditions need not be identical. Equal entries are not always repeated. Records with an inconclusive call do not appear. Entries that show only a call come without a potency. Calls of active or inactive are those of the source. Calls follow the shape of the dose curve; as a rule, active = well fitted curve in the direction sought with a large enough effect; inconclusive = small, poorly fitted or top-dose-only effect, or another doubt; inactive = no such curve, though single readings can be large; an effect the other way counts as inactive or inconclusive. Where a SMILES comes first, the peptide text is derived from it. Bridges are numbered along the chain shown (N, C = ends). [ ]: non-standard residue; d: D form. The star is where a group is joined. ξ: configuration not given here. ξPhe(βξ-Me) = CC(c1ccccc1)C(N)C(=O)O; X1 = CCC(C)C(N)C1=NC(C(=O)*)CS1; dOrn = NCCC[C@@H](N)C(=O)O; GABA = NCCCC(=O)O
# How the values were obtained:
# [1] = P-glycoprotein substrates identified in KB-3-1 adenocarcinoma cell line, qHTS therapeutic library screen (AID 1346986); also: nearly all actives have a fitted effect of over 60% in size;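 also: potency is for cytotoxicity meaning loss of cell viability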
# Summary of the method: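 In 1536-well format, 500 cells/well received pinned compound titrations and were incubated 72 h, 5% CO2. Viability was read by CellTiter-Glo; cytotoxic if AC50 < 10 uM and efficacy >50%.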
# [2] = P-glycoprotein substrates identified in KB-8-5-11 adenocarcinoma cell line, qHTS therapeutic library screen (AID 1346987); also: nearly all actives have a fitted effect of over 65% in size; as to activity change, negative = cytotoxicity: series mostly up to about 44 µM
# Summary of the method: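 Compounds are pinned in dose-response onto KB-8-5-11 cells (500 cells/well, colchicine-free medium) and left 72 h at 37 degree C. CellTiter-Glo luminescence then yields AC50 values.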
# Potency is read from the fitted curve at half-maximal effect.
smiles,measurement,setting,value
CC(=O)c1cnc2ccc(-c3cc(Cl)c(O)c(Cl)c3)nc2c1NC1CCC(CN(C)C)CC1 (stereo not drawn),Potency,[1],0.013 µM (active)
same,Potency,[2],119 nM (active) and 23.1 nM (active)
CC(C)C1=CCC(C)(O)C(OC2OC(CO)C(O)C(O)C2O)C1 (stereo not drawn),Potency,[1],inactive
same,Potency,[2],inactive
CCn1c2ccccc2c2cc(CNC)ccc21,Potency,[1],inactive
same,Potency,[2],inactive
C=CC1(C)CC(O)C2(CCC3C(C)(C(=O)O)CCCC3(C)C2=O)C1 (stereo not drawn),Potency,[1],inactive
same,Potency,[2],inactive
Cc1cc(N2CCCCC2)nc2ccccc12,Potency,[1],inactive
same,Potency,[2],inactive
COc1ccc2c(c1O)OC[C@H]1c3ccc(O)cc3O[C@@H]21,Potency,[1],inactive
same,Potency,[2],inactive
COc1ccc(C(O[C@@H]2O[C@H](CO)[C@@H](O)[C@H](O)[C@H]2O)C(CO)Oc2ccc(/C=C/CO)cc2OC)cc1O (stereo partly drawn),Potency,[1],inactive
same,Potency,[2],inactive
C[C@@H]1O[C@@H](O[C@H]2[C@H](OC(=O)C34CCC(C)(C)CC3C3=CCC5C6(C)CC(O)C(O[C@@H]7O[C@H](CO)[C@@H](O)[C@H](O)[C@H]7O)C(C)(C(=O)O)C6CCC5(C)C3(CO)CC4)O[C@H](C)[C@H](O)[C@@H]2O)[C@H](O)[C@H](O)[C@H]1O[C@@H]1OC[C@@H](O)[C@H](O)[C@H]1O (stereo partly drawn),outcome,[1],inactive [at 9.29 µM]
same,outcome,[2],inactive [at 9.29 µM]
COc1cc(CCc2ccccc2)c(C(=O)O)c2c1CC(C(C)(C)O)O2 (stereo not drawn),Potency,[1],inactive
same,Potency,[2],inactive
CCCCCCc1cccc(NC(=O)[C@H](N)CCP(=O)(O)O)c1,outcome,[1],inactive [at 9.29 µM]
same,outcome,[2],inactive [at 9.29 µM]
COC1=CC(=O)O[C@@H](/C=C/c2ccccc2)[C@@H]1O,Potency,[1],inactive
same,Potency,[2],inactive
C[C@H]1C[C@H]2[C@@H]3CCC4=CC(=O)C=C[C@]4(C)[C@@]3(F)[C@@H](O)C[C@]2(C)[C@@]1(O)C(=O)COP(=O)(O)O,Potency,[1],inactive
same,Potency,[2],inactive
COC(=O)[C@H](OC(C)=O)[C@H]1C(C)(C)C(=O)[C@H]2CC3=C4CC(=O)O[C@@H](c5ccoc5)[C@]4(C)CCC3[C@@]1(C)C2=O (stereo partly drawn),Potency,[1],inactive
same,Potency,[2],inactive
COc1cc(COC2OC(CO)C(O)C(O)C2O)cc(OC)c1O (stereo not drawn),Potency,[1],inactive
same,Potency,[2],inactive
COc1c(C)c(OCC=C(C)C)cc2c1C(=O)NC2=O,Potency,[1],inactive
same,Potency,[2],inactive
COc1cc(C2c3cc(O)c(OC)cc3CC(CO)C2CO)ccc1O (stereo not drawn),Potency,[1],inactive
same,Potency,[2],inactive
CC[C@H](/C=C/[C@@H](C)[C@H]1CC[C@H]2[C@@H]3CC=C4C[C@@H](O)CC[C@]4(C)[C@H]3CC[C@]12C)C(C)C,outcome,[1],inactive [at 5.11 µM]
same,"activity change, negative = cytotoxicity",[2],0.93% [at 5.11 µM] (inactive)
CN1C(=O)c2ccccc2-n2c(nc3ccccc3c2=O)/C1=C/c1ccccc1,Potency,[1],inactive
same,Potency,[2],inactive
C=CC(C)(O)CC/C=C(\C)C(=O)OCC1OC(OC2CCC3(C)C(CCC4(C)C3CC=C3C5CC(C)(C)C(O)CC5(C(=O)O)CCC34C)C2(C)C)C(O)C(OC2OC(CO)C(O)C(OC3OC(CO)C(O)C(OC4OC(COC5OC(CO)C(O)C(O)C5O)C(O)C(O)C4O)C3O)C2O)C1O (stereo not drawn),outcome,[1],inactive [at 9.29 µM]
same,"activity change, negative = cytotoxicity",[2],5.27% [at 9.29 µM] (inactive)
C=Cc1cc(O)cc2nc(-c3ccc(O)c(F)c3)oc12,Potency,[1],inactive
same,Potency,[2],inactive
Nc1nc(CC(=O)Nc2ccc(CCNCC(O)c3ccccc3)cc2)cs1 (stereo not drawn),Potency,[1],inactive
same,Potency,[2],inactive
c1ccc(Nc2nc3c(s2)CCCc2[nH]ncc2-3)nc1,Potency,[1],inactive
same,Potency,[2],inactive
Nc1ccn([C@@H]2C(F)=C(CO)[C@@H](O)[C@H]2O)c(=O)n1,Potency,[1],3.66 µM (active)
same,Potency,[2],10.3 µM (active)
COc1cccc(-n2nc(C(=O)O)cc2-c2ccc(C3CCCCC3)c(Cl)c2)c1,Potency,[1],inactive
same,Potency,[2],inactive
CC1(C)CC[C@]2(C(=O)O)CC[C@]3(C)C(=CCC4[C@@]5(C)CC[C@H](O[C@@H]6O[C@H](C(=O)O)[C@@H](O)[C@H](O)[C@H]6O)C(C)(CO)C5CC[C@]43C)C2C1 (stereo partly drawn),Potency,[1],inactive
same,Potency,[2],inactive
C=CC(C)(O)CC/C=C(\C)C(=O)OC1CC2(C(=O)O)CCC3(C)C(=CCC4C5(C)CCC(OC6OC(COC7OCC(O)C(O)C7O)C(O)C(OC7OCC(O)C(O)C7O)C6OC6OC(CO)C(O)C(O)C6OC6OCC(O)C(O)C6O)C(C)(C)C5CCC43C)C2CC1(C)C (stereo not drawn),outcome,[1],inactive [at 9.29 µM]
same,outcome,[2],inactive [at 9.29 µM]
CC1=C(CC(=O)O)c2cc(F)ccc2C1=Cc1ccc(S(C)(=O)=O)cc1,Potency,[1],inactive
same,Potency,[2],inactive
CC1(C)CC[C@]2(C(=O)O[C@@H]3O[C@H](CO)[C@@H](O)[C@H](O)[C@H]3O)CC[C@]3(C)C(=CCC4[C@@]5(C)C[C@@H](O)[C@H](O)[C@@](C)(CO)C5CC[C@]43C)C2C1 (stereo partly drawn),Potency,[1],inactive
same,Potency,[2],inactive
CC(=O)NC(CCC(=O)O)C(=O)NCCc1ccc(O)cc1 (stereo not drawn),Potency,[1],inactive
same,Potency,[2],inactive
C[C@@H]1O[C@@H](OC[C@H]2O[C@@H](OCCc3ccccc3)[C@H](O)[C@@H](O)[C@@H]2O)[C@H](O)[C@H](O)[C@H]1O,Potency,[1],inactive
same,Potency,[2],inactive
C[C@]12C=CC(=O)C=C1CC[C@@H]1[C@@H]2[C@@H](O)C[C@@]2(C)[C@H]1CC[C@]2(O)C(=O)COC(=O)CCC(=O)O,Potency,[1],inactive
same,Potency,[2],inactive
O=C(OCc1cccc(O)c1O[C@@H]1O[C@H](CO)[C@@H](O)[C@H](O)[C@H]1O)C1(O)C(=O)C2C=CC1C1C=CC(=O)C(O)(C(=O)OCc3cccc(O)c3O[C@@H]3O[C@H](CO)[C@@H](O)[C@H](O)[C@H]3O)C21 (stereo partly drawn),outcome,[1],inactive [at 9.29 µM]
same,outcome,[2],inactive [at 9.29 µM]
CCC(C)/C=C(C)/C=C/C1=CC2=C(Cl)C(=O)C(C)(OC(C)=O)C(=O)C2=CN1CCCC(=O)O (stereo not drawn),Potency,[1],inactive
same,Potency,[2],inactive
CCCCN(CCCC)C(=O)CN1C[C@H](c2ccc3c(c2)OCO3)[C@@H](C(=O)O)[C@@H]1c1ccc(OC)cc1,Potency,[1],inactive
same,Potency,[2],inactive
CC1(C)C(=O)C(C)(C)c2cc(C(=O)Nc3ccc(C(=O)O)cc3)ccc21,Potency,[1],inactive
same,Potency,[2],inactive
C=C1CCC[C@]2(C)C[C@]3(O)OC(=O)C(C)=C3C[C@@H]12,Potency,[1],inactive
same,Potency,[2],inactive
C=C1C2=CC(O)C(C)C1(C)CC/C(C)=C/CCC1(C)OC1C2=O (stereo not drawn),Potency,[1],inactive
same,Potency,[2],inactive
CC1=C2C(=O)O[C@@H](c3ccoc3)[C@]2(C)CCC1,Potency,[1],inactive
same,Potency,[2],inactive
CC1=CCC2C(C)(CO)CCCC2(CO)C1CO (stereo not drawn),Potency,[1],inactive
same,Potency,[2],inactive
C/C=C(/C)C(=O)O[C@H]1C=C(C)C[C@H](OC(=O)c2ccc(O)cc2)C2[C@](O)(C(C)C)CC[C@@]21C (stereo partly drawn),Potency,[1],inactive
same,Potency,[2],inactive
COc1c(OC2OC(CO)C(O)C(O)C2O)ccc(O)c1C(=O)OCc1ccccc1O[C@@H]1O[C@H](CO)[C@@H](O)[C@H](O)[C@H]1O (stereo partly drawn),Potency,[1],inactive
same,Potency,[2],inactive
N#CC1C(=O)Nc2scc(-c3ccc(-c4ccccc4O)cc3)c2C1=O (stereo not drawn),Potency,[1],inactive
same,Potency,[2],inactive
O=C(/C=C/c1ccccc1)OCC1=CC[C@@H]2C(C(=O)O)=CO[C@@H](O[C@@H]3O[C@H](CO)[C@@H](O)[C@H](O)[C@H]3O)[C@H]12,Potency,[1],inactive
same,Potency,[2],inactive
CC(C)CC1NC(=O)C(C(C)c2ccccc2)NC(=O)C(C(C)C)NC(=O)C(C)NC(=O)CCCNC(=O)C(Cc2c[nH]c3ccccc23)NC(=O)C(C)NC1=O (stereo not drawn) (cyclo([GABA]AV[ξPhe(βξ-Me)]LAW); configuration not given here),Potency,[1],inactive
same,Potency,[2],inactive
CC1(C)CC2C(C1)C1(C)CCC13OC3(CO)C2O (stereo not drawn),Potency,[1],inactive
same,Potency,[2],inactive
CC(=O)OC(CSC1CCC(=O)OC(C)CCC(=O)C1)C(=O)O (stereo not drawn),Potency,[1],inactive
same,Potency,[2],inactive
CC1CCC2(O1)C(C)(C)CC(O[C@@H]1O[C@H](CO[C@@H]3OC[C@](O)(CO)[C@H]3O)[C@@H](O)[C@H](O)[C@H]1O)CC2(C)O (stereo partly drawn),Potency,[1],inactive
same,Potency,[2],inactive
CC1OC(OC2C(CO)OC(OCC3OC(OC(=O)C45CCC(C)(C)CC4C4=CCC6C7(C)CCC(OC8OC(C(=O)O)C(O)C(OC9OC(CO)C(O)C(O)C9O)C8O)C(C)(C)C7CCC6(C)C4(C)CC5)C(O)C(O)C3O)C(O)C2O)C(O)C(O)C1O (stereo not drawn),outcome,[1],inactive [at 9.29 µM]
same,outcome,[2],inactive [at 9.29 µM]
CC1=CC(=O)CC(C)(CO[C@@H]2O[C@H](CO)[C@@H](O)[C@H](O)[C@H]2O)C1(O)/C=C/C(C)=C/C(=O)O (stereo partly drawn),Potency,[1],inactive
same,Potency,[2],inactive
CC(/C=C/[C@]1(O)[C@@]2(C)CO[C@@]1(C)C[C@@H](O)C2)=C\C(=O)O[C@@H]1O[C@H](CO)[C@@H](O)[C@H](O)[C@H]1O,Potency,[1],inactive
same,Potency,[2],inactive
CCOC(=O)[C@H]1O[C@@H]1C(=O)N[C@@H](CC(C)C)C(=O)NCCC(C)C,Potency,[1],inactive
same,Potency,[2],inactive
CCC(C)C(N)C1=NC(C(=O)N[C@@H](CC(C)C)C(=O)N[C@H](CCC(=O)O)C(=O)N[C@H](C(=O)N[C@H]2CCCCNC(=O)[C@H](CC(N)=O)NC(=O)[C@@H](CC(=O)O)NC(=O)[C@H](Cc3cnc[nH]3)NC(=O)[C@@H](Cc3ccccc3)NC(=O)[C@H]([C@@H](C)CC)NC(=O)[C@@H](CCCN)NC2=O)[C@@H](C)CC)CS1 (stereo partly drawn) (X1-L[dE]IK[dOrn]I[dF]H[dD]N; lactam 4-C),Potency,[1],inactive
same,Potency,[2],inactive
CC(C#N)C(C)O[C@@H]1O[C@H](CO)[C@@H](O)[C@H](O)[C@H]1O (stereo partly drawn),Potency,[1],inactive
same,Potency,[2],inactive
Cc1cc(O)c(C(C)C)cc1O[C@@H]1O[C@H](CO)[C@@H](O)[C@H](O)[C@H]1O,Potency,[1],inactive
same,Potency,[2],inactive
